DT40 TDP1 CPT = growth inhibition of DT40 Tdp1-/-;hTDP1 cells with camptothecin (screen for TDP1 inhibitors) | chicken DT40 Tdp1-/-;hTDP1 cells + 20 nM CPT, ATP luminescence, 48 h | Potency, µM (series often up to 46.2 µM), for inactives: at the highest dose activity change, negative = growth inhibition, most hits filed as inhibitors | actives 12% (n = 420,000) | AID 686979; note: nearly all actives have a fitted effect of over 55% in size
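Chicken DT40 Tdp1-/- cells stably complemented with human TDP1 were seeded at 400 cells/well in medium containing 20 nM camptothecin, exposed to pin-transferred compounds, and grown at 37 °C for at least 48 hr. Viability was read as ATP luminescence.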
TDP1 cell noCPT = qHTS for Inhibitors of human tyrosyl-DNA phosphodiesterase 1 (TDP1): qHTS in cells in absence of CPT; DT40 Tdp1-/- hTDP1 cells, no CPT, ATP luminescence, 48 h; Potency, µM (titrated, usually from 46.2 µM), inactives show at the top dose activity change, negative = growth inhibition, hits mostly inhibitors; actives 15% (n = 420,000); note: nearly all actives have a fitted effect of over 55% in size
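Growth kinetics read by CellTiter-Glo luminescence after ≥48 hr at 37 °C. Cells: DT40 Tdp1-/- stably carrying human TDP1, 400 per well, compound exposure in the absence of CPT (DMSO vehicle).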
KB-3-1 cytotox = kills parental KB-3-1 adenocarcinoma cells | KB-3-1 viability, CellTiter-Glo ATP luminescence, 72 h | Potency, µM (series often up to 46.1 µM), most hits filed as cytotoxic | actives 1.4% (n = 400,000) | AID 1347075; note: nearly all actives have a fitted effect of over 60% in size
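Multi-concentration cytotoxicity screen in KB-3-1 cells grown in DMEM lacking phenol red with 10% FBS. After 72 h at 37 °C with compound, ATP-dependent luminescence was recorded.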
HT1080 IDH1KD tx = toxicity to HT-1080 IDH1 knockdown cells (counter line). Potency, µM (highest dose often 46.1 µM), for the others: top-dose activity, negative = toxicity, actives largely listed as cytotoxic. actives 2% (n = 360,000). HT-1080 IDH1 knockdown viability, ATP luminescence, 48 h;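 note: 0% = DMSO wells and -100% = cell-free medium wells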
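IDH1KD HT-1080 cells, 750/well, RPMI + 5% FBS; compound pinned after 2 h settling; 48 h, 37 °C; CellTiter-Glo luminescence; % activity normalised to DMSO and no-cell wells; curves fitted, classed by r2 and efficacy.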
HT1080NT lethal = kills 2HG-producing HT-1080-NT fibrosarcoma cells; HT-1080-NT fibrosarcoma viability, CellTiter-Glo ATP luminescence, 48 h; Potency, µM (top dose mostly 46.1 µM), for inactives: top-dose activity, negative = less viability, hits mostly cytotoxic; actives 1.6% (n = 360,000); AID 686970;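 note: NT is the 2HG producing partner of a matched IDH1 knockdown line; 0% = DMSO-treated cells and -100% = media-only wells without cells; nearly all actives have a fitted effect of over 55% in size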
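Viability by CellTiter-Glo luminescence after 48 h compound exposure at 37C of HT-1080-NT cells (750/well, RPMI, 5% FBS). % activity scaled between DMSO wells and medium-only wells, then curve-fitted and categorized by curve class.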
KB-V1 MDR tox = KB-V1 MDR subline cytotoxicity. KB-V1 MDR cells viability, CellTiter-Glo, 72 h. Potency, µM (highest dose often 46.1 µM), hits mostly cytotoxic. actives 3.4% (n = 400,000); note: nearly all actives have a fitted effect of over 60% in size
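Following 72 h at 37 degrees C with compound, KB-V1 cell viability was read by CellTiter-Glo luminescence, medium being phenol-red-free DMEM plus 10% FBS; concentration-response parameters came from normalized, curve-fitted qHTS data.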
* = called active by the depositor; i = inactive; u = inconclusive; x = no result shown; [ ] = remark or other dose. Hits are enriched below; roughly 19% of the tested compounds scored in any of these assays. Calls come from the whole dose curve; as a rule, active = well fitted curve in the direction sought with a large enough effect; inconclusive = small, poorly fitted or top-dose-only effect, or another doubt; inactive = no such curve, though single readings can be large; an effect the other way counts as inactive or inconclusive. Unless noted, % is set by controls: 0 for no effect and ±100 for the full control effect; potency is the fitted concentration of half-maximal effect.

SMILES	DT40 TDP1 CPT	TDP1 cell noCPT	KB-3-1 cytotox	HT1080 IDH1KD tx	HT1080NT lethal	KB-V1 MDR tox
CC1(C(=O)NCC(F)(F)F)CCN1C(=O)C1(c2ccccc2)CC1 (stereo not drawn)	-60%	-17%	i	1%	u	i
O=c1oc2cc(Oc3ccc(C(F)(F)F)cc3[N+](=O)[O-])ccc2c2c1CCCC2	u	u	i	7%	4%	i
CC(=O)C(=Cc1ccc(Cl)cc1)C(=O)c1ccccc1	18µM*	18µM*	u	u	u	u
COc1ccccc1N1CCN(C(=O)c2cc(-c3ccccc3O)on2)CC1	21µM*	18µM*	u	5%	8%	i
COc1cccc(NC(=S)N(CCCN2CCOCC2)Cc2cn(C)c3ccccc23)c1	9.2µM*	15µM*	i	-25%	-26%	i
Cc1cnc(C(=O)N2CCCC(C(=O)c3ccc(Cl)cc3C)C2)cn1 (stereo not drawn)	u	u	i	5%	-7%	u
CCOc1ccc(OCC)c(NC(=O)CN2CCN(CC)CC2)c1	-7%	-20%	i	9%	7%	i
COc1ccc(-c2cccc([C@H]3[C@@H]4C=CCC[C@@]4(C)C(=O)N3Cc3ccccc3)c2)cc1	23µM*	16µM*	u	u	u	u
CCN1CCC(O)(C(C(=O)OC)c2ccccc2)CC1 (stereo not drawn)	-5%	-13%	i	7%	0%	i
CC(C)c1ccc(N2C(=O)CC(Sc3ncn[nH]3)C2=O)cc1 (stereo not drawn)	4.6µM*	4.6µM*	i	8%	7%	i
C[C@H](OC(=O)c1[nH]cnc1C(=O)N1CCN(C(=O)OC(C)(C)C)CC1)c1ccccc1	u	26µM*	i	6%	13%	i
CCC1C(c2ccccc2)=CCC(C(=O)O)C1C (stereo not drawn)	18%	9%	i	12%	1%	i
CCCOc1ccc(NC(=O)CC2C(=O)N(Cc3ccccc3)C(=S)N2Cc2cccs2)cc1 (stereo not drawn)	9.2µM*	21µM*	u	-30%	-21%	u
CCn1c(SCC(=O)Nc2ccccc2N2CCCCC2)nc2c1c(=O)n(C)c(=O)n2C	18µM*	16µM*	i	-3%	1%	u
O=C1c2ccccc2C(=O)c2c1ccc(O)c2O	-7%	-18%	i	-16%	-20%	i
COc1ccc(CCNC(=O)NCc2noc3ccc(C)cc23)c(OC)c1	-9%	u	i	x	x	i
COc1ccc(S(=O)(=O)NCc2cccnc2)cc1C(=O)N1CCCCC1	5%	-6%	i	2%	4%	i
O=C(CN1CCCCC1)Nc1ccccc1Oc1ccccc1	0%	u	i	-2%	u	i
COc1ccc(NC(=O)CSCC(=O)Nc2ccc(C)c(S(=O)(=O)N3CCCCCC3)c2)cc1	-12%	-6%	i	-24%	-15%	i
CN(C)CC(CCC(CN(C)C)C(O)(c1ccccc1)c1ccccc1)C(O)(c1ccccc1)c1ccccc1 (stereo not drawn)	23µM*	18µM*	u	u	-14%	u
Cc1cc(C(O)c2ncc(-c3ccccc3F)[nH]2)ccc1F (stereo not drawn)	-30%	u	i	17%	-8%	i
COc1ccc(C(=O)NCc2nnc(SCC(=O)Nc3cc(Cl)ccc3OC)o2)cc1	-5%	-12%	i	-1%	-14%	i
O=C(Cc1ccc(-c2ccccc2)cc1)NNC(=S)NCc1ccco1	u	16µM*	i	-8%	-14%	8.2µM*
Cc1sc2ncnc(N3CCN(S(=O)(=O)c4ccc(F)cc4)CC3)c2c1C	u	12µM*	i	-22%	-19%	u
CCC(CC)NC(=O)Nc1cccc(C)c1C	-14%	-1%	i	-8%	3%	i
SMILES	DT40 TDP1 CPT	TDP1 cell noCPT	KB-3-1 cytotox	HT1080 IDH1KD tx	HT1080NT lethal	KB-V1 MDR tox
CCN(CC)CCSc1nnc2c3cc(F)ccc3n(C)c2n1	-23%	u	i	x	x	i
CCOC(=O)C1(Cc2ccc(OC)cc2)CCN(C(=O)c2ccc3[nH]ccc3c2)CC1	9.2µM*	7.3µM*	u	26µM*	13µM*	i
O=C(CSc1nc2ccccc2c(=O)n1CCCN1CCOCC1)Nc1ccccc1OC(F)F	18µM*	21µM*	i	0%	7%	i
COc1cc(CNC(C)c2ccccc2)cc(Cl)c1OCC(=O)Nc1ccccc1 (stereo not drawn)	9.2µM*	26µM*	i	-26%	u	i
CCOC(=O)N1CCN(c2cc(=O)n(Cc3ccc(F)cc3)c(=O)[nH]2)CC1	-5%	0%	i	5%	4%	i
Cc1ccc(CSc2nc3cccnc3n2Cc2ccc(C(=O)NCc3cccs3)cc2)cc1	-28%	-3%	x	x	x	x
CN1/C(=C\C=C(C#N)C#N)C(C)(C)c2ccccc21	-7%	-16%	i	-4%	0%	i
CCN(CC)S(=O)(=O)c1cccc(NC(=O)CN(C)Cc2cccc(OC)c2)c1	u	23µM*	i	-20%	-8%	u
O=c1c2ccccc2cnn1Cc1nnc(-c2cccs2)o1	-17%	u	i	0%	2%	u
COc1ccc(N(C)S(=O)(=O)c2cccc3cccnc23)c(OC)c1	u	18µM*	u	8.9µM*	11µM*	u
COc1ccc(/C=N\NC(=O)c2cc(O)c(O)c(O)c2)cc1COc1ccc(C(=O)OCC(C)C)cc1	u	21µM*	i	-21%	-18%	i
CC(C(=O)Nc1cc([N+](=O)[O-])ccc1Cl)N1CCN(c2ccccc2O)CC1 (stereo not drawn)	u	13µM*	u	u	u	10µM*
Cc1ccc(C)c(N2CCN(C(=O)C3CCCN(S(=O)(=O)c4cnc[nH]4)C3)CC2)c1 (stereo not drawn)	u	u	i	-3%	0%	i
CC(=Nc1ccccc1C(F)(F)F)c1ccncc1	1%	-4%	i	11%	17%	i
Cc1ccc(S(=O)(=O)Nc2ccc(Cl)cc2)cc1NC(=O)c1cc2c(s1)CCCC2	u	u	i	u	u	15µM*
CC(C(=O)NCCS(=O)(=O)c1ccc(Br)cc1)S(=O)(=O)c1ccc(Cl)cc1 (stereo not drawn)	-2%	u	i	-6%	-3%	i
COc1cc2c(c(OC)c1OC)-c1ccc(NCc3ccccc3)c(=O)cc1C(NC(C)=O)CC2 (stereo not drawn)	0.92µM*	0.92µM*	1.2µM*	2.3µM*	3.7µM*	i
